Reference: PubChem BioAssay AID504406 (Broad Institute, 2011)
Screen size: about 320,000 compounds; about 190 (0.059%) were called active. The sample holds actives, similar compounds and a random draw of the others, so the mix is not that of the screen. Unmarked numbers belong to inactive results. Cut-off read from the data, not from the text of the source: active = inhibition above about 10% (passing the limit was not always enough); inconclusive = no clear call, values can overlap the other calls.

Each molecule was assayed against UDP-galactopyranose mutase (Mycobacterium tuberculosis (strain ATCC 25618 / H37Rv)) (UniProt P9WIQ1) (assay: blockers of Mtb UDP-galactopyranose mutase – biochemical, fluorescence polarization, single point, primary screen (AID 504406)). Conditions: purified UGM, fluorescence polarization probe displacement; at 10 µM; stronger effect = higher value.
Chain of UDP-galactopyranose mutase (Mycobacterium tuberculosis (strain ATCC 25618 / H37Rv)) (P9WIQ1 whole entry, looked up): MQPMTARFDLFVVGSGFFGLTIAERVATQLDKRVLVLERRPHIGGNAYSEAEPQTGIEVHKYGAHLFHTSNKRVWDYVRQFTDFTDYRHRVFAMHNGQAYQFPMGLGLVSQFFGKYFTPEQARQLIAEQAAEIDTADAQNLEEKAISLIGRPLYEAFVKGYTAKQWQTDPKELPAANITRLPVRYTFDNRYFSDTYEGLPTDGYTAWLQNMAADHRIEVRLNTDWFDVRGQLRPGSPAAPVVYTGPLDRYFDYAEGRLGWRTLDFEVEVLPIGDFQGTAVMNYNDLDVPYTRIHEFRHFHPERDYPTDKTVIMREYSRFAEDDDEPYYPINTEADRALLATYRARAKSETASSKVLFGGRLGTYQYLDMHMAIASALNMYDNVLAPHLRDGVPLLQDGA

Going from `COCCCNC(=O)c1ccc(CNS(=O)(=O)c2ccc(NC(C)=O)cc2)cc1` to `NS(=O)(=O)c1ccc(NC(=O)COC(=O)C2(c3ccc(F)cc3)CCCC2)cc1`, the inhibition falls from 0.487% to -2.39%.

First: CCOc1c(Nc2cccc(Cl)c2)c(=O)c1=O
Second: NC1=NC(=O)C(Cc2cccc(Cl)c2)S1 (stereo not given)
The inhibition of the first is higher: 1.65% for the first, -2.61% for the second.

First: CN(C)S(=O)(=O)c1ccc2oc(SCC(=O)Nc3ccccc3F)nc2c1
Second: CCN(CC(=O)Nc1cccc(S(N)(=O)=O)c1)Cc1nc2ccccc2c(=O)[nH]1
The inhibition of the first is lower: -1.09% for the first, 0.435% for the second.

Compared with `CCCCN(C(=O)CCNC(=O)NC12CC3CC(CC(C3)C1)C2)c1c(N)n(CCCC)c(=O)[nH]c1=O`, `COc1ccc(N2CCN(S(=O)(=O)CCNC(=O)C34CC5CC(CC(C5)C3)C4)CC2)cc1` is lower in inhibition: 3.96% for the first, -0.995% for the second.

Going from `CC(C)N1C(=S)SC(C)(C)C1n1oc(=O)n(-c2ccc(Cl)c(Cl)c2)c1=O` (stereo not given) to `Cn1c(CC2Sc3ccccc3NC2=O)nnc1SCC(=O)c1ccc(Cl)cc1` (stereo not given), the inhibition rises from -0.52% to 1.26%.

Compared with `O=c1c2cc(-c3ccccc3)sc2nc2n1N=C(c1cccs1)CS2`, `O=c1c2ccccc2cnn1Cc1n[nH]c(=S)n1-c1ccccc1F` is lower in inhibition: 0.0849% for the first, -0.397% for the second.

First: COc1cccc(C2=CC(=O)C[C@H](c3ccc(OC)c(OC)c3)C2)c1
Second: CCN(CCCCOC(=O)c1ccc(OC)c(OC)c1)C(C)Cc1ccc(OC)cc1 (stereo not given)
The inhibition of the first is lower: -3.83% for the first, 0.111% for the second.

First: COc1cccc2cc(/C(C)=N/NC(=O)c3ccco3)oc12
Second: COc1ccccc1NC(=O)N1CCCC1C(=O)NCc1cccs1 (stereo not given)
The inhibition of the first is higher: 1.34% for the first, 0.501% for the second.

First: COc1cc(NC(=O)C2=C(C)OCCS2)c(Cl)cc1C(=O)NCCN1CCN(C)CC1
Second: O=C(NCCN1CCOCC1)c1cc(Sc2cccc(Cl)c2)nc2ccccc12
The inhibition of the first is higher: -0.476% for the first, -0.717% for the second.

First: COc1ccc(-c2nnc(SC(=O)N3c4ccccc4Sc4ccccc43)o2)cc1
Second: Nc1nc(NC(=O)/C=C/c2ccc(F)cc2)nn1-c1ccccc1
The inhibition of the first is higher: -0.412% for the first, -1.05% for the second.

Compared with `COc1cc(CC(=O)N2CCC(n3nccc3NC(=O)C3CC3)CC2)cc(OC)c1OC`, `CCOC(=O)c1cc2c(ccn2C)n1CC(=O)N1CCC(C)CC1` is lower in inhibition: 0.38% for the first, -2.05% for the second.

First: COc1ccc(N2CCN(C(=O)c3cccs3)CC2)cc1
Second: CN1CCN(S(=O)(=O)c2cccc(C(=O)N3CCc4ccccc43)c2)CC1
The inhibition of the first is lower: -0.405% for the first, 2.67% for the second.

Going from `CCOC(=O)c1c(NC(=O)CN2C(=O)NC3(CCC(C)CC3)C2=O)sc(C)c1CC` (stereo not given) to `CCOC(=O)N1CCC(Nc2c(NCCCN3CCN(CC)CC3)c(=O)c2=O)CC1`, the inhibition rises from -4.1% to -1.72%.

First: O=C1CCC(C(=O)N2CCN(c3ccccc3Cl)CC2)CN1CC1CCCCC1 (stereo not given)
Second: CC(C)N(C(=O)Cn1cc(SCC(=O)N2CCCC2)c2ccccc21)C(C)C
The inhibition of the first is higher: 0.849% for the first, 0.81% for the second.

Going from `Cc1ccc(C(O)P(=O)(OC(C)C)c2ccc(N(C)C)cc2)cc1` (stereo not given) to `Cc1ccc(C2(c3ccc(C)cc3)NC(=O)N(Cc3c(C)noc3C)C2=O)cc1`, the inhibition rises from -1.46% to 2.04%.

Compared with `CCCCCCCCc1c(O)nc(-n2[nH]c(C)c(CCO)c2=O)[nH]c1=O`, `CCc1c(C)[nH]c(=S)c(C#N)c1C` is lower in inhibition: 2.37% for the first, 1.29% for the second.

Compared with `ONC(=Nc1ccccc1)c1ccccc1Cl`, `Cc1ccc(NC(=O)c2ccn(C(=O)Nc3ccccc3)n2)c(C)c1` is higher in inhibition: 0.392% for the first, 0.808% for the second.

Compared with `S=C(NCCc1ccccc1)N1CCn2cccc2C1c1ccncc1` (stereo not given), `CC(CCc1ccccc1)NCC(O)c1cccc([N+](=O)[O-])c1` (stereo not given) is lower in inhibition: 0.92% for the first, -0.221% for the second.

First: CNC[C@@H]1Oc2c(NS(C)(=O)=O)cccc2C(=O)N([C@@H](C)CO)C[C@H]1C
Second: Cc1ccc(S(=O)(=O)N2CCC(C)CC2)cc1C(=O)NCc1ccccn1
The inhibition of the first is higher: -0.151% for the first, -2.55% for the second.

Going from `O=C1NC(=O)C(c2ccc(Cl)cc2)N1` (stereo not given) to `Oc1ccc(-c2onc3ccc(Cl)cc23)cc1`, the inhibition falls from 0.455% to -1.19%.

Compared with `O=C(CC1CCCCC1)Nc1c2c(nn1-c1ccc(F)cc1)CS(=O)(=O)C2`, `O=C(Nc1ccc(F)c(Cl)c1)C1CCN(S(=O)(=O)c2cccnc2)CC1` is higher in inhibition: -1.58% for the first, 0.143% for the second.

Going from `CCOc1ccc(NC(=S)N2CCC(N(C)CC3CCCO3)CC2)cc1` (stereo not given) to `Cc1cccc(NC(=O)c2ccc3c(=O)n(CC4CCCO4)c(=S)[nH]c3c2)c1` (stereo not given), the inhibition falls from 1.59% to 0.387%.

Compared with `CN1C(=O)CC(N2CCN(c3ccccn3)CC2)C1=O` (stereo not given), `CC(C)(C)CN1CCNC(=O)C1CC(=O)NC1Cc2ccccc2C1` (stereo not given) is higher in inhibition: -2.59% for the first, -0.537% for the second.

First: O=[N+]([O-])c1cc(S(=O)(=O)Nc2cccc(Cl)c2)ccc1N=Nc1c(O)[nH]c2ccccc12
Second: Cc1ccc2c(c1)C1CN(C)CCC1N2S(=O)(=O)c1ccc(Oc2ccc([N+](=O)[O-])cc2)cc1 (stereo not given)
The inhibition of the first is lower: 3.07% for the first, 3.72% for the second.

Compared with `Cc1ccc(NC(=O)Cc2nnc(SCC(=O)Nc3nncs3)n2C)cc1`, `CC(OC(=O)CCC(=O)c1ccccc1)C(=O)Nc1ccc(F)cc1` (stereo not given) is lower in inhibition: 1.58% for the first, 0.19% for the second.

Compared with `CC1CC(NC(=O)/C(C#N)=C/c2ccc[nH]2)CC(C)(C)C1` (stereo not given), `COC(=O)/C=C(\Oc1ccccc1)C1(O)CCCCC1` is higher in inhibition: -0.655% for the first, -0.0675% for the second.

Compared with `CC(C)c1csc(CN2CCC(CO)(Cc3ccccc3)CC2)n1`, `CCCn1c2ccccc2c2cnn(CC(=O)NCCCN3CCCCC3CC)c(=O)c21` (stereo not given) is lower in inhibition: 1.24% for the first, -1.26% for the second.

First: COc1ccnc(Oc2ccccc2)c1-c1ncn[nH]1
Second: CC(OC(=O)c1ccc2noc(-c3ccccc3)c2c1)C(N)=O (stereo not given)
The inhibition of the first is higher: 1.4% for the first, 1.01% for the second.

Compared with `CCOCCN(C=O)c1cccc(OC)c1`, `COCCN(C(=O)C(C)C)c1nnc(-c2ccc(C(C)(C)C)cc2)s1` is higher in inhibition: -2.42% for the first, 2.82% for the second.

In the case of `COCCNc1nc2nonc2nc1N(C)Cc1ccc(C)cc1`, the inhibition is reported as 0.32%.

In the case of `COc1ccc(-c2onc3ccc(C(C)=O)cc23)cc1`, the inhibition is reported as 12.7% (active).
